Laboratory results taken from PubChem BioAssay (Tox21).
Inconclusive results are not listed. Active and inactive are the calls of the source. Calls follow the shape of the dose curve; as a rule, active = well fitted curve in the direction sought with a large enough effect in the repeat runs; inconclusive = weak or mixed curves; inactive = no such curve, though single readings can be large; an effect the other way counts as inactive or inconclusive.

Experiments:
[1] = A CellTox Green Cytotoxicity Assay to monitor cytotoxicity in HEK293 cells - 40 hour (AID 1224871); also: nearly all actives have a fitted effect of over 45% in size
Summary of the method: (§1)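 Real-time, in one plate: 600 HEK293 cells/well with dead-cell DNA dye, pinned compound after 5 h, 37 C incubation over 40 h; viable cells give no appreciable fluorescence.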

[2] = qHTS RealTime-Glo MT Cell Viability Assay in HEK293 cells - 16 hour (AID 1224872); also: top concentration of the series differs between compounds; nearly all actives have a fitted effect of over 50% in size
Summary of the method: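 Cells + reagent dispensed (600 cells/well, HEK293) → 5 h at 37 C/5% CO2 → 23 nL compound in DMSO pinned → 40 h at 37 C → luminescence read at 0, 8, 16, 24, 32, 40 h.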

[3] = qHTS RealTime-Glo MT Cell Viability Assay in HepG2 cells - 8 hour (AID 1224873); also: nearly all actives have a fitted effect of over 55% in size
Summary of the method: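 Real-time viability: cells seeded at 600 per well together with NanoLuc and cell-permeant prosubstrate, compounds added after 5 h incubation. Luminescence tracked at 0, 8, 16, 24, 32 and 40 h of exposure.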

[4] = qHTS RealTime-Glo MT Cell Viability Assay in HEK293 cells - 40 hour (AID 1224874); conditions: RealTime-Glo luminescence; max response: hits give low values; also: nearly all actives have a fitted effect of over 50% in size
Summary of the method: (§2)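 Kinetic, non-lysing viability readout. Seed HEK293 (600/well) with reagent, incubate 5 h at 37 C/5% CO2, pin 23 nL compound in DMSO, incubate at 37 C, read luminescence at 0, 8, 16, 24, 32, 40 h.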

[5] = A CellTox Green Cytotoxicity Assay to monitor cytotoxicity in HEK293 cells - 24 hour (AID 1224875); also: series mostly up to about 77 µM; nearly all actives have a fitted effect of over 45% in size
Summary of the method: as §1

[6] = qHTS RealTime-Glo MT Cell Viability Assay in HepG2 cells - 32 hour (AID 1224877); also: nearly all actives have a fitted effect of over 55% in size
Summary of the method: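 Real-time, nonlytic viability: 600 HepG2 cells/well mixed with NanoLuc enzyme plus prosubstrate; 5 h settle, compound (DMSO) added by pintool; luminescence monitored over 40 h at 37 C.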

[7] = A CellTox Green Cytotoxicity Assay to monitor cytotoxicity in HepG2 cells - 24 hour (AID 1224878); also: nearly all actives have a fitted effect of over 45% in size
Summary of the method: (§3)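 Cytotoxicity was tracked as dead-cell DNA fluorescence in HepG2 cells treated with test compounds at 37 C; each time-point value comes from one kinetic series spanning 0, 8, 16, 24, 32 and 40 h.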

[8] = A CellTox Green Cytotoxicity Assay to monitor cytotoxicity in HepG2 cells - 40 hour (AID 1224879); also: nearly all actives have a fitted effect of over 40% in size
Summary of the method: as §3

[9] = qHTS RealTime-Glo MT Cell Viability Assay in HEK293 cells - 0 hour (AID 1224880); also: top concentration of the series differs between compounds; nearly all actives have a fitted effect of over 45% in size
Summary of the method: as §2

[10] = A CellTox Green Cytotoxicity Assay to monitor cytotoxicity in HepG2 cells - 16 hour (AID 1224876); also: nearly all actives have a fitted effect of over 45% in size
Summary of the method: as §3
% is scaled to controls: 0 for no effect and ±100 for the full control effect.

CNC(=O)NC(O)C(Cl)(Cl)Cl (stereo not given)
inactive: Potency [1] | Potency [2] | outcome [3] | max response [4] 9.22% | Potency [5] | Potency [6] | Potency [7] | Potency [8] | outcome [9]

CS(=O)(=O)c1ccc(C(=O)C2C(=O)CCCC2=O)c(Cl)c1COCC(F)(F)F
inactive: Potency [1] | Potency [2] | outcome [3] | max response [4] 2.82% | Potency [5] | Potency [10] | Potency [7] | Potency [8]

CCOC(=O)CC(SP(=S)(OC)OC)C(=O)OCC (stereo not given)
inactive: Potency [1] | Potency [2] | outcome [3] | max response [4] 11.4% | Potency [5] | Potency [6] | Potency [7] | Potency [8] | outcome [9]

CCOP(=S)(OCC)Oc1ccc(Cl)cc1Cl
inactive: Potency [1] | Potency [2] | outcome [3] | max response [4] 2.64% | Potency [5] | Potency [6] | Potency [7] | Potency [8] | outcome [9]

C[C@@H](N)[C@@H](O)c1ccccc1
inactive: Potency [1] | Potency [2] | outcome [3] | max response [4] 1.05% | Potency [5] | Potency [10] | Potency [7] | Potency [8] | outcome [9]

CC(Cc1ccccc1)NCCCCl (stereo not given)
inactive: Potency [1] | Potency [2] | outcome [3] | max response [4] 5.94% | Potency [5] | Potency [6] | Potency [7] | Potency [8] | outcome [9]

N[C@@H]1C[C@H]1c1ccccc1
inactive: Potency [1] | Potency [2] | outcome [3] | max response [4] 1.46% | Potency [5] | Potency [10] | Potency [7] | Potency [8] | outcome [9]

O=C(Cl)OCc1ccccc1
inactive: Potency [1] | Potency [2] | outcome [3] | max response [4] 10.6% | Potency [5] | Potency [10] | Potency [7] | Potency [8] | outcome [9]

CCCCCCC(=O)CCCCCC/C=C/C[C@@H](O)[C@H](O)[C@@](N)(CO)C(=O)O
inactive: cytotoxicity increase [1] -5.02% [at 15.8 µM] | activity change, negative = cytotoxicity [2] -2.21% [at 15.8 µM] | viability change, negative = cytotoxic [3] 1.7% [at 15.8 µM] | max response [4] 2.74% | activity change [5] -5.64% [at 15.8 µM, hits give high values] | activity change, negative = cytotoxic [6] 0.443% [at 15.8 µM] | cytotoxicity [7] -14.9% [at 15.8 µM] | cytotoxicity increase [8] -21.5% [at 15.8 µM] | activity change, negative = cytotoxicity [9] 3.85% [at 15.8 µM]

Cc1ccc2c(c1)C1CN(C)CCC1N2 (stereo not given)
inactive: cytotoxicity increase [1] -9.63% [at 15.8 µM] | activity change, negative = cytotoxicity [2] -1.2% [at 15.8 µM] | viability change, negative = cytotoxic [3] -2.24% [at 15.8 µM] | max response [4] 2.17% | activity change [5] 0.918% [at 15.8 µM, hits give high values] | cytotoxicity increase [10] 12.2% [at 15.8 µM] | cytotoxicity [7] 11.8% [at 15.8 µM] | cytotoxicity increase [8] 15.6% [at 15.8 µM] | activity change, negative = cytotoxicity [9] -0.907% [at 15.8 µM]

CCOP(=O)(CN(CCO)CCO)OCC
inactive: Potency [1] | Potency [2] | outcome [3] | max response [4] 1.2% | Potency [5] | Potency [6] | Potency [7] | Potency [8] | outcome [9]

CC(C)(N)Cc1ccccc1Cl
inactive: Potency [1] | Potency [2] | outcome [3] | max response [4] 1.76% | Potency [5] | Potency [10] | Potency [7] | Potency [8] | outcome [9]

O=C(O)CBr
inactive: Potency [1] | Potency [2] | outcome [3] | max response [4] -0.861% | Potency [5] | Potency [10] | Potency [7] | Potency [8] | outcome [9]

O=C(O)C(Br)(Br)Br
inactive: Potency [1] | Potency [2] | outcome [3] | max response [4] -0.0563% | Potency [5] | Potency [10] | Potency [7] | Potency [8]

CCCOC(=O)c1cncn1C(C)c1ccccc1 (stereo not given)
inactive: Potency [1] | Potency [2] | outcome [3] | max response [4] -0.62% | Potency [5] | Potency [10] | Potency [7] | Potency [8]

NCC1(CC(=O)O)CCCCC1
inactive: Potency [1] | Potency [2] | outcome [3] | max response [4] 1.23% | Potency [5] | Potency [10] | Potency [7] | Potency [8] | outcome [9]

CC(C)(C1CCC(O)CC1)C1CCC(O)CC1 (stereo not given)
inactive: Potency [1] | Potency [2] | outcome [3] | max response [4] -18.7% | Potency [5] | Potency [6] | Potency [7] | Potency [8] | outcome [9]

ClCCN1CCCC1
inactive: Potency [1] | Potency [2] | outcome [3] | max response [4] 8.04% | Potency [5] | Potency [6] | Potency [7] | Potency [8]

Nc1c(Cl)c(F)nc(OCC(=O)O)c1Cl
inactive: Potency [1] | Potency [2] | outcome [3] | max response [4] 2.97% | Potency [5] | Potency [6] | Potency [7] | Potency [8] | outcome [9]

CN(C)C(=O)Oc1cc(OC(=O)N(C)C)cc(C(O)CNC(C)(C)C)c1 (stereo not given)
inactive: Potency [1] | Potency [2] | outcome [3] | max response [4] -1.56% | Potency [5] | Potency [6] | Potency [7] | Potency [8]

COC1=CC(=O)O[C@@H](/C=C/c2ccccc2)C1
inactive: Potency [1] | Potency [2] | outcome [3] | max response [4] -17.5% | Potency [5] | Potency [10] | Potency [7] | Potency [8] | outcome [9]

CCOC(=O)N(C)N=O
inactive: Potency [1] | Potency [2] | outcome [3] | max response [4] 1.11% | Potency [5] | Potency [10] | Potency [7] | Potency [8] | outcome [9]

O=C(NC(O)C(Cl)(Cl)Cl)NC(O)C(Cl)(Cl)Cl (stereo not given)
inactive: Potency [1] | Potency [2] | outcome [3] | max response [4] 0.623% | Potency [5] | Potency [6] | Potency [7] | Potency [8] | outcome [9]

CCOC(=O)CCl
inactive: Potency [1] | Potency [2] | outcome [3] | max response [4] 14.4% | Potency [5] | Potency [10] | Potency [7] | Potency [8] | outcome [9]

O=C(Cl)CCl
inactive: Potency [1] | Potency [2] | outcome [3] | max response [4] 0.179% | Potency [5] | Potency [10] | Potency [7] | Potency [8] | outcome [9]
